Data as given in ChEMBL document CHEMBL1961873, “Compounds: GSK PKIS; Assays: Nanosyn kinase panel” (2012).

How the values were obtained:
[1] = target: Tyrosine-protein kinase Fer (Homo sapiens) (UniProt P16591); settings: at 1 µM
[2] = target: Tyrosine-protein kinase Fes/Fps (Homo sapiens) (UniProt P07332); settings: at 0.1 µM
[3] = target: Tyrosine-protein kinase Fes/Fps (Homo sapiens) (UniProt P07332); settings: at 1 µM
[4] = target: Fibroblast growth factor receptor 1 (Homo sapiens) (UniProt P11362); settings: at 0.1 µM
[5] = target: Fibroblast growth factor receptor 1 (Homo sapiens) (UniProt P11362); settings: at 1 µM
[6] = target: Fibroblast growth factor receptor 2 (Homo sapiens) (UniProt P21802); settings: at 0.1 µM
[7] = target: Fibroblast growth factor receptor 2 (Homo sapiens) (UniProt P21802); settings: at 1 µM
[8] = target: Fibroblast growth factor receptor 3 (Homo sapiens) (UniProt P22607); settings: at 0.1 µM
[9] = target: Fibroblast growth factor receptor 3 (Homo sapiens) (UniProt P22607); settings: at 1 µM
[10] = target: Fibroblast growth factor receptor 4 (Homo sapiens) (UniProt P22455); settings: at 0.1 µM;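 also: values are mean percent inhibition of FGFR4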
Chain of Fibroblast growth factor receptor 4 (Homo sapiens) (P22455 22-802 limits assumed): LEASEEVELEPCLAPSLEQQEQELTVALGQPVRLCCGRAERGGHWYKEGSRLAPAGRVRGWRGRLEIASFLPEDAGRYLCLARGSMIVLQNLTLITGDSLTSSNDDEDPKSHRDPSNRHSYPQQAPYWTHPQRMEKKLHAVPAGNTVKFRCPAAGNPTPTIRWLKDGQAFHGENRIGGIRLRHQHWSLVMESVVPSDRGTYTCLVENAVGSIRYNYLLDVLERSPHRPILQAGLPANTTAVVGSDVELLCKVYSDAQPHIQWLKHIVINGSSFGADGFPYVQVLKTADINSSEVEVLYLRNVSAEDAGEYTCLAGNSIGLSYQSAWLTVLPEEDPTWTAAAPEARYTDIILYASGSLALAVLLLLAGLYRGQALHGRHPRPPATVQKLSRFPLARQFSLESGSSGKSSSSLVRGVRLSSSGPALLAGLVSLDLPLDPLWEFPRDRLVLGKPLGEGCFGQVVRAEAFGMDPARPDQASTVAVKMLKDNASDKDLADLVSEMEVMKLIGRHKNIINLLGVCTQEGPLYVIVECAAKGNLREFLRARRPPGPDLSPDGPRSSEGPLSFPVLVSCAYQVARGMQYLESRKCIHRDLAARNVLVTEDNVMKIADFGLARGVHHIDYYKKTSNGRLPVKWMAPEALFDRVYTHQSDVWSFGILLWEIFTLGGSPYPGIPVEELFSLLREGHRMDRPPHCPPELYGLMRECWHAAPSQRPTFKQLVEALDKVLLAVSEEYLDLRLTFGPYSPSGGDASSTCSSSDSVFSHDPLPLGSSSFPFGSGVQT

Chain of Fibroblast growth factor receptor 3 (Homo sapiens) (P22607 23-806 limits assumed): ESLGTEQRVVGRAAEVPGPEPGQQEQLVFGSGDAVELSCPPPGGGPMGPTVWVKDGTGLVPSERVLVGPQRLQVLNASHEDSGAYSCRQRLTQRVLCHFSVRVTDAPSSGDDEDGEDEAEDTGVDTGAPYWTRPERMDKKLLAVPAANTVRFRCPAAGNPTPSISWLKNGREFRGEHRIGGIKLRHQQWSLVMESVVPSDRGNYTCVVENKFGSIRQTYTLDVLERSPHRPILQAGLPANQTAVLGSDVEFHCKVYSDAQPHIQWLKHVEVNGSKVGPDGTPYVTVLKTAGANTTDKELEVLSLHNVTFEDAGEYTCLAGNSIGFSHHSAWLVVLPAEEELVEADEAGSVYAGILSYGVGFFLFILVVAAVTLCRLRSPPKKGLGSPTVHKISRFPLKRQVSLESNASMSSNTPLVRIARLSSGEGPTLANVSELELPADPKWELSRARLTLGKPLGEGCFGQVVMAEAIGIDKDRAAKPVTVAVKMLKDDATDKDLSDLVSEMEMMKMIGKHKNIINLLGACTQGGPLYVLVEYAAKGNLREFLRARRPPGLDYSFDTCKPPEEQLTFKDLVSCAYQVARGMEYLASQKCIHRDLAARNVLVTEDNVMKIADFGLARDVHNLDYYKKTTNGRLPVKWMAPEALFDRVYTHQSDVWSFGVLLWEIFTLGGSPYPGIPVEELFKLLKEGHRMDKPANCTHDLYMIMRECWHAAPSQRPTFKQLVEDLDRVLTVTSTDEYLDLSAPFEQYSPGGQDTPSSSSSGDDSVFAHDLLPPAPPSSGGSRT
Chain of Fibroblast growth factor receptor 1 (Homo sapiens) (P11362 22-822 limits assumed): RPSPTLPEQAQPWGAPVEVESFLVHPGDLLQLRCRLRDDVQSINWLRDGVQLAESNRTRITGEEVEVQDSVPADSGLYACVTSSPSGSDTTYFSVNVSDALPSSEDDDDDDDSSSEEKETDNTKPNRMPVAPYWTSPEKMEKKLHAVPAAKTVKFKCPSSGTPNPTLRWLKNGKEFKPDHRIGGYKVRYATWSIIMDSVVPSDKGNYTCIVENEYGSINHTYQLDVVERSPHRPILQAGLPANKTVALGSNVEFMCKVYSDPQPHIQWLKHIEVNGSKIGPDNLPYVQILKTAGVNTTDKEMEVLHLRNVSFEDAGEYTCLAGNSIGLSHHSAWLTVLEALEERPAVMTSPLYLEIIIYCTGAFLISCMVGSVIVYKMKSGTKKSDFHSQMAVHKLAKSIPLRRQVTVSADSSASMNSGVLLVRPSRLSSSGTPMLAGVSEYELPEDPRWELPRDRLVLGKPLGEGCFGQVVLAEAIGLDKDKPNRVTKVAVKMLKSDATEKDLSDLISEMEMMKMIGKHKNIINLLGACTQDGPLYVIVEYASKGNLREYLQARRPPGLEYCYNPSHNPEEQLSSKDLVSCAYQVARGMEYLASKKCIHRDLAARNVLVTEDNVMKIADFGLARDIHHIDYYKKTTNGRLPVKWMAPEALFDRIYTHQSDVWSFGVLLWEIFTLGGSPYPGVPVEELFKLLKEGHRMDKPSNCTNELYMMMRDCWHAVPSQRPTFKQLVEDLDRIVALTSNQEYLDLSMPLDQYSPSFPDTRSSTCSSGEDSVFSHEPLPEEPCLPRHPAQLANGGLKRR
Chain of Fibroblast growth factor receptor 2 (Homo sapiens) (P21802 22-821 limits assumed): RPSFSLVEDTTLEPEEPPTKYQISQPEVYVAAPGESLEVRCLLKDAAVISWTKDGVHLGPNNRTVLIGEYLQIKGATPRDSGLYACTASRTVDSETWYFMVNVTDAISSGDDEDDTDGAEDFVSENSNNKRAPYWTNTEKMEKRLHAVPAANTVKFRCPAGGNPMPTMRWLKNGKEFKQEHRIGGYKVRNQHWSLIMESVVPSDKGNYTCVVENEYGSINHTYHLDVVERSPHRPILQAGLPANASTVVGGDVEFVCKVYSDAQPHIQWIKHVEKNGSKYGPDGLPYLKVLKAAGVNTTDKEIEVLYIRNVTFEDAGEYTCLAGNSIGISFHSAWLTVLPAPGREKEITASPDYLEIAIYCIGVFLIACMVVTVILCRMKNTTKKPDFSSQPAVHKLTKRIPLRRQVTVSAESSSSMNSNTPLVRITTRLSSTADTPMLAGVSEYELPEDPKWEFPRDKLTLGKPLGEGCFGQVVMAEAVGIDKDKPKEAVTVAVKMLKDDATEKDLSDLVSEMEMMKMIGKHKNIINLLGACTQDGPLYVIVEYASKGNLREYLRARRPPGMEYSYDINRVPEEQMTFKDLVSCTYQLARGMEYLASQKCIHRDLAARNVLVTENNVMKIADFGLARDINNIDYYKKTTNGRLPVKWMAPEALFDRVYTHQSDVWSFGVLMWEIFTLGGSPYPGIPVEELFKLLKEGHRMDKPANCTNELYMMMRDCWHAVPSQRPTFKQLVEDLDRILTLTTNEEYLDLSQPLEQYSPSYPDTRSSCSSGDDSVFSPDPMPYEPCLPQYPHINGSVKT
Chain of Tyrosine-protein kinase Fer (Homo sapiens) (P16591 whole entry, looked up): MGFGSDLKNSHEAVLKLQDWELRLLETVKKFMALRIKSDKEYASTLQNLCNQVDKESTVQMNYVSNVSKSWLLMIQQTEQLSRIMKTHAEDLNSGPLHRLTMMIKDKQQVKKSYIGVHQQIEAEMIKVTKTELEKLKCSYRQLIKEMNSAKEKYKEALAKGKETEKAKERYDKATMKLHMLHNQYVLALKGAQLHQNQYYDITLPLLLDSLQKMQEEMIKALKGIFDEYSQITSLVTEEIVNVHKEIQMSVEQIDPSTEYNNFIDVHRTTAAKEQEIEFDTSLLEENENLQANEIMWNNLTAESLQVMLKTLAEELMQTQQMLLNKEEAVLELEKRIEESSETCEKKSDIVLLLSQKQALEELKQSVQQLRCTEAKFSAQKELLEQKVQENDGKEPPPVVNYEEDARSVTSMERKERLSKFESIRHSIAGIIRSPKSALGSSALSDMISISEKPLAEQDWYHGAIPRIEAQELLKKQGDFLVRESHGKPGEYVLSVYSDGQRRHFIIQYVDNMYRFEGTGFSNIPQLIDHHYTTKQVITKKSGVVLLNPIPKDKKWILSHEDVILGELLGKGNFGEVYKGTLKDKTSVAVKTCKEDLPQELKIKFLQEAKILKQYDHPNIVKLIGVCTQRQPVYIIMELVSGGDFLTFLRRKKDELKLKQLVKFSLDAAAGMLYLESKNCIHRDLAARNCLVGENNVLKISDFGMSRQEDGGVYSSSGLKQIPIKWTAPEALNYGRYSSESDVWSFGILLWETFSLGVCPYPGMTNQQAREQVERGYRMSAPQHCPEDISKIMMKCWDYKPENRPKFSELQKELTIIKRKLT
Chain of Tyrosine-protein kinase Fes/Fps (Homo sapiens) (P07332 whole entry): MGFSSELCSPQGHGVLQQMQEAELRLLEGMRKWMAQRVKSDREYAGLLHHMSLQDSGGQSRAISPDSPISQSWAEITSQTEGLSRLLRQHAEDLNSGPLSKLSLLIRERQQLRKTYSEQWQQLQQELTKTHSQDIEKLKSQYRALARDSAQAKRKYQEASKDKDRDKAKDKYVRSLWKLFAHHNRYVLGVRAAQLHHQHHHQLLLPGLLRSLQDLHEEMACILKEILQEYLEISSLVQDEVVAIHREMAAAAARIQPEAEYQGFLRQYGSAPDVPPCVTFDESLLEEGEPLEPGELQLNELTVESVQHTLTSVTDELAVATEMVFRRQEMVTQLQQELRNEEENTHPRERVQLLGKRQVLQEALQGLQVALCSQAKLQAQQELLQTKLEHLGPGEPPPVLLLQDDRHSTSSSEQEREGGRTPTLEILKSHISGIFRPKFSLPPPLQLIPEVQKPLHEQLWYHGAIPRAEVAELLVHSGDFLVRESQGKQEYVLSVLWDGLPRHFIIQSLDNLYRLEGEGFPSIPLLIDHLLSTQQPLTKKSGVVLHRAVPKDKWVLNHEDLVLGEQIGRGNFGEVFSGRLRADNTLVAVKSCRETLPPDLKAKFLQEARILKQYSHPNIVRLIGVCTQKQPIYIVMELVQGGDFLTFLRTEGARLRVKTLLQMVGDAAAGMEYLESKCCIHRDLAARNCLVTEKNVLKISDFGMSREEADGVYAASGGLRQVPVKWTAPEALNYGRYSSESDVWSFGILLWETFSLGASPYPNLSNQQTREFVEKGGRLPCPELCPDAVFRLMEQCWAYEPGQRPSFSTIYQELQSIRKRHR

SMILES	inhibition [1] [%]	inhibition [2] [%]	inhibition [3] [%]	inhibition [4] [%]	inhibition [5] [%]	inhibition [6] [%]	inhibition [7] [%]	inhibition [8] [%]	inhibition [9] [%]	inhibition [10] [%]
Fc1ccc(-c2nn3ccccc3c2-c2ccncc2)cc1	0.75	0.57	0.96	3.29	0.56	-0.01	6.38	5.68	2.66	0.84
CNC(=O)c1cccc(C#Cc2cncnc2Nc2ccc(OCc3cccc(F)c3)c(Cl)c2)c1	2.2	0.17	1.47	-1.46	0.26	0.94	8.07	1.87	–	0.5
CS(=O)(=O)CCNCc1coc(-c2ccc3ncnc(Nc4ccc(OCc5ccccc5)cc4)c3c2)c1	1.36	2.79	3.78	3.21	2.53	3.27	4.29	5.11	3.99	4.22
CN1CCC(n2cnc(-c3ccc(F)cc3)c2-c2ccnc(Nc3ccccc3)n2)CC1	4.62	2.34	3.11	1.2	-0.76	2.32	4.35	4.39	0.24	0.09
COc1cc(N2CCN(C(C)C)CC2)ccc1Nc1nc(Nc2ccc(F)cc2C(N)=O)c2cc[nH]c2n1	82.8	39.9	81.7	6.98	2.33	7.72	3.84	7.85	3.24	4.7
CC(=O)Nc1cccc(C#Cc2cncnc2Nc2ccc(OCc3cccc(F)c3)c(Cl)c2)c1	1.14	3.02	3.58	5.54	8.04	2.27	5.67	4.66	5.53	0.9
CN1CCC(n2cnc(-c3ccc(F)cc3)c2-c2ccnc(N)n2)CC1	8.24	2.63	2.33	-0.33	-2.26	1.68	4.49	3.51	4.31	1.4
CCCN(CCS(C)(=O)=O)Cc1ccc(-c2ccc3ncnc(Nc4ccc(OCc5cccc(F)c5)c(Cl)c4)c3c2)o1	5.25	1.38	1.43	3.02	2.95	-0.3	2.2	3.56	2.41	1.61
CC1=C(C(=O)Nc2cc(Cl)c3[nH]ncc3c2)C(c2ccc(C(F)(F)F)cc2)CC(=O)N1 (stereo unspecified)	3.32	2.07	2.33	-0.25	2.9	3.38	3.56	9.2	3.77	2.42
Cc1cccc(Nc2ncc(-c3ccccc3)o2)c1	7.96	1.97	3.44	5.23	3.22	6.15	6.52	6.68	4.17	2.94
Clc1ccc(-c2nn3ncccc3c2-c2ccnc(Nc3ccccc3)n2)cc1	4.34	0.87	1.62	-0.82	7.85	0.58	10.3	4.85	6	1.52
CCn1c(-c2nonc2N)nc2cnc(Oc3cccc(NC(=O)c4ccc(N(C)C)cc4)c3)cc21	2.5	0.77	1.31	3.11	0.12	-0.14	3.9	2.5	3.54	1.51
Cc1ccc(O)cc1Nc1ccnc2cc(-c3ccccn3)ccc12	8.05	4.23	8.97	15.1	46.6	12.8	43.2	8.93	25.8	9.41
N#Cc1c(NC(=O)CN2CCOCC2)sc2c1CCCC2	9.05	3.37	6.23	4.57	3.5	3.03	7.88	3.63	6.45	-0.36
COc1cc2ncn(-c3cc(OCc4ccccc4C(F)(F)F)c(C(=O)N(C)C)s3)c2cc1OC	3.02	0.2	0.64	-1.23	10.3	2.76	20.8	1.53	8.98	-1.7
CN(C)CCOc1ccc(-c2nc(-c3ccncc3)c(-c3ccc4c(c3)CC/C4=N\O)[nH]2)cc1	5.81	2.16	2.53	6.05	2.14	4.67	4.48	5.89	4.69	0.23
COc1ccc(-c2cc3c(N)ncnc3o2)cc1	1.69	-0.35	-0.8	-5.35	–	-1.74	-4.78	-0.11	-2.94	2.88

SMILES	inhibition [1] [%]	inhibition [2] [%]	inhibition [3] [%]	inhibition [4] [%]	inhibition [5] [%]	inhibition [6] [%]	inhibition [7] [%]	inhibition [8] [%]	inhibition [9] [%]	inhibition [10] [%]
COC(=O)Nc1nc2ccc(S(=O)(=O)c3ccc(NC(=O)Nc4cc(C(F)(F)F)ccc4F)cc3)cc2[nH]1	2.04	2.47	2.5	3.55	2.11	2.63	7.81	4.85	4.38	-1.95
COc1ccc(CNC(=O)c2ccc(-c3cc(-c4nnc(C)o4)ccc3C)cc2)cc1	4.77	1.89	2.09	3.05	2.33	3.51	5.88	2.91	5.29	3.34
O=S(=O)(CCNCc1ccc(-c2ccc3ncnc(Nc4ccc(OCc5cccc(F)c5)c(Cl)c4)c3c2)o1)c1ccccc1	4.93	4.42	4.26	3.65	8.42	7.23	11.6	7.36	6.93	-5.68
Fc1cccc(COc2ccc(Nc3ncnc4sc(-c5ccco5)cc34)cc2Cl)c1	3.22	3.4	2.89	1.73	5.35	4.08	8.41	5.53	5.9	0.31
CS(=O)(=O)CCNCc1ccc(-c2ccc3ncnc(Nc4ccc(OCc5ccccc5)c(C(F)(F)F)c4)c3c2)o1	1.94	3.29	3.27	1.07	5.49	3.74	6.37	4.77	5.71	2.52
CNC(=O)c1cncc(/C=C/c2ccccc2Cl)c1	3.78	0.21	0.02	-1	-1.84	-1.98	4.23	0.84	1.98	1.47
c1ccc(-c2nc3n(c2-c2ccc4c(c2)OCO4)CCC3)nc1	1.9	0.9	-0.41	0.69	2.51	-0.68	1.92	4.46	1.25	-1.29
CC(C)(CO)CNC(=O)c1ccc2c(c1)/C(=N/Nc1ccc(S(N)(=O)=O)cc1)C(=O)N2	–	-0.1	0.22	-4.71	1.07	0.16	6.9	4.13	5.3	0.38
COc1cc(/C=N/Nc2ncnc3[nH]ncc23)ccc1O	14.3	2.22	7.19	1.55	7.94	4.76	16.9	5.91	19	-1.95
FC(F)(F)c1cccc(-c2nn3ncccc3c2-c2ccnc(Nc3ccc4c(c3)OCCO4)n2)c1	10.8	1.96	3.62	2.8	5.15	1.92	9.05	4.74	7.93	0.03
NS(=O)(=O)c1ccc(N/N=C2\C(=O)Nc3ccc4ncccc4c32)cc1	22.8	2.15	6.75	10.8	41	27.5	69.8	26.1	70.7	-0.17
Cc1cccc2c1NC(=O)/C2=N\Nc1ccc(S(N)(=O)=O)cc1	0.93	2.06	2.97	6.31	5.84	7.75	3.25	3.97	3.33	2.12
COc1ccc2c(-c3ccnc(Nc4cccc(OC(F)(F)F)c4)n3)cnn2n1	16.5	3.41	8.88	1.54	0.82	11.6	6.91	5.66	6.19	1.76
c1ccc(COc2ccc(Nc3ncnc4ccc(-c5ccco5)cc34)cc2)cc1	4.05	2.03	1.74	-8.22	-7.82	1.65	8.16	2.01	7.69	3.87
Fc1ccc(-c2cc(-c3c[nH]nc3-c3ccccn3)ccn2)cc1	5.23	2.57	3.31	6.18	6.81	5.36	5.13	4.33	–	-0.17
COc1cccc(-c2c[nH]c3c(N/N=C/c4ccncc4)ncnc23)c1	8.57	1.82	2.81	0.74	6.34	1.79	9.49	4.63	8.05	4.93
CCc1nn2ncccc2c1-c1ccnc(NC2CC2)n1	4.48	1.57	2.04	1.58	7.38	8.21	10.7	6.71	11	4.64
